Results filed as inconclusive are left out. Calls of active or inactive are those of the source. How the source made its calls, unless noted: active means hit-call score of the fitted dose curve at least 0.9, where 1 is the maximum; inactive means score below 0.9.
How the values were obtained:
[1] = read-out: Phosphatase and tensin (PTEN), PTEN (gene 5728); assay: LTEA_HepaRG_PTEN: Life Technologies and Expression Analysis (LTEA) Assay for Phosphatase and tensin (PTEN) using HepaRG (AID 2283523); conditions: mRNA level, 48 h; actives raise or lower the signal
Summary of the method: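 Expression of PTEN is quantified in the human liver line HepaRG following two days of dosing (top concentration 100 uM, half-log dilutions, 0.5% DMSO). Values derive from bidirectional curve fitting relative to DMSO controls.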

[2] = read-out: solute carrier (SLC22A1), SLC22A1 (gene 6580); assay: LTEA_HepaRG_SLC22A1: Life Technologies and Expression Analysis (LTEA) Assay for solute carrier (SLC22A1) using HepaRG (AID 2283524); conditions: mRNA level, 48 h; actives raise or lower the signal
Summary of the method: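 Transcript induction or suppression of SLC22A1 in human HepaRG cultures is scored after 48 h chemical treatment, with DMSO (0.5%) as baseline for bidirectional fitting. Concentrations span eight half-log points topping at 100 uM.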

[3] = read-out: Pyruvate Dehydrogenase Kinase 4 (PDK4), PDK4 (gene 5166); assay: LTEA_HepaRG_PDK4: Life Technologies and Expression Analysis (LTEA) Assay for Pyruvate Dehydrogenase Kinase 4 (PDK4) using HepaRG (AID 2283525); conditions: mRNA level, 48 h; actives raise or lower the signal
Summary of the method: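 Eight-point, half-log concentration series (max 100 uM, 0.5% DMSO) applied to differentiated HepaRG cells for 48 h in duplicate. Endpoint: PDK4 mRNA induction or repression by qRT-PCR against DMSO baseline.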

[4] = read-out: NAD(P)H dehydrogenase [quinone] 1 (NQO1), NQO1 (gene 1728); assay: LTEA_HepaRG_NQO1: Life Technologies and Expression Analysis (LTEA) Assay for NAD(P)H dehydrogenase [quinone] 1 (NQO1) using HepaRG (AID 2283526); conditions: mRNA level, 48 h; actives raise or lower the signal
Summary of the method: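 qRT-PCR read-out (Fluidigm TaqMan), normalized to three housekeeping genes, after 48 h chemical exposure of HepaRG cells. Concentrations: eight points, top 100 uM, half-log steps, 0.5% DMSO vehicle. Gain or loss of signal fitted relative to DMSO.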

[5] = read-out: succinate dehydrogenase complex iron sulfur subunit B (SDHB), SDHB (gene 6390); assay: LTEA_HepaRG_SDHB: Life Technologies and Expression Analysis (LTEA) Assay for succinate dehydrogenase complex iron sulfur subunit B (SDHB) using HepaRG (AID 2283528); conditions: mRNA level, 48 h; actives raise or lower the signal
Summary of the method: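 HepaRG, 48 h exposure, 8-pt half-log series from 100 uM in 0.5% DMSO, duplicates. Readout: SDHB mRNA by Fluidigm qRT-PCR vs housekeeping genes; bidirectional fit relative to DMSO.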

[6] = read-out: Signal transducer and activator of transcription 3 (Homo sapiens) (UniProt P40763); assay: LTEA_HepaRG_STAT3: Life Technologies and Expression Analysis (LTEA) Assay for Signal transducer and activator of transcription (STAT3) using HepaRG (AID 2283529); conditions: mRNA level, 48 h; actives raise or lower the signal
Summary of the method: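 In this transcriptional endpoint, HepaRG cultures receive test chemicals at up to 100 uM for 48 h, tested in duplicate. STAT3 mRNA is normalized to ACTB, GAPDH and POLR2A.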

[7] = read-out: solute carrier (SLCO1B1), SLCO1B1 (gene 10599); assay: LTEA_HepaRG_SLCO1B1: Life Technologies and Expression Analysis (LTEA) Assay for solute carrier (SLCO1B1) using HepaRG (AID 2283530); conditions: mRNA level, 48 h; actives raise or lower the signal
Summary of the method: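 Gain or loss of SLCO1B1 mRNA is fitted against the 0.5% DMSO vehicle in human HepaRG liver cells treated 48 h at up to 100 uM in half-log steps. Expression comes from qRT-PCR normalized to endogenous controls.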

[8] = read-out: sulfotransferase 2A1 (SULT2A1), SULT2A1 (gene 6822); assay: LTEA_HepaRG_SULT2A1: Life Technologies and Expression Analysis (LTEA) Assay for sulfotransferase 2A1 (SULT2A1) using HepaRG (AID 2283531); conditions: mRNA level, 48 h; actives raise or lower the signal
Summary of the method: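 Cells were plated and cultured 48 h, switched to serum-free induction medium, then dosed in duplicate for 48 h (8 concentrations, max 100 uM). RNA was isolated and SULT2A1 expression measured by qRT-PCR; gain or loss of signal fitted relative to DMSO.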

[9] = read-out: Transforming Growth Factor (TGFA), TGFA (gene 7039); assay: LTEA_HepaRG_TGFA: Life Technologies and Expression Analysis (LTEA) Assay for Transforming Growth Factor (TGFA) using HepaRG (AID 2283532); conditions: mRNA level, 48 h; actives raise or lower the signal
Summary of the method: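 Gene expression of TGFA was quantified by qRT-PCR after human HepaRG cells were treated for 48 h with test chemicals (eight concentrations, highest 100 uM, 0.5% DMSO). Activity in either direction was fitted relative to DMSO.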

[10] = read-out: Transforming Growth Factor (TGFB1), TGFB1 (gene 7040); assay: LTEA_HepaRG_TGFB1: Life Technologies and Expression Analysis (LTEA) Assay for Transforming Growth Factor (TGFB1) Transporter using HepaRG (AID 2283533); conditions: mRNA level, 48 h; actives raise or lower the signal
Summary of the method: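 Expression change of TGFB1 in human HepaRG cells is measured after a 48 h chemical exposure, up to 100 uM in 0.5% DMSO vehicle. Curves are fitted in both directions relative to the DMSO baseline.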

TIMP1, TIMP1 (gene 7076) = assay: LTEA_HepaRG_TIMP1: Life Technologies and Expression Analysis (LTEA) Assay for TIMP1 using HepaRG (AID 2283534); conditions: mRNA level, 48 h; actives raise or lower the signal;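 further: TaqMan qRT-PCR signal normalized to ACTB GAPDH and POLR2A housekeeping genes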
Summary of the method: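 We dosed human liver HepaRG cultures for 48 hours with up to 100 uM test chemical and measured TIMP1 expression by qRT-PCR. Activity in either direction is fitted relative to the 0.5% DMSO vehicle.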

[11] = read-out: Tumor necrosis factor receptor 1 (TNFRSF1A), TNFRSF1A (gene 7132); assay: LTEA_HepaRG_TNFRSF1A: Life Technologies and Expression Analysis (LTEA) Assay for Tumor necrosis factor receptor 1 (TNFRSF1A) using HepaRG (AID 2283535); conditions: mRNA level, 48 h; actives raise or lower the signal
Summary of the method: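 Expression of TNFRSF1A in human HepaRG liver cells was measured by qRT-PCR 48 h after chemical dosing (maximum 100 uM). Bidirectional curve fitting used 0.5% DMSO as baseline.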

[12] = read-out: Thyroid Hormone Responsive (THRSP), THRSP (gene 7069); assay: LTEA_HepaRG_THRSP: Life Technologies and Expression Analysis (LTEA) Assay for Thyroid Hormone Responsive (THRSP) using HepaRG (AID 2283536); conditions: mRNA level, 48 h; actives raise or lower the signal
Summary of the method: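 Cell model: human HepaRG, approx. 100,000 cells/well, 0.5% DMSO vehicle. Exposure lasts 48 h; phenobarbital 1 mM serves as induction positive control. Gene expression is measured by qRT-PCR against three endogenous control genes.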

[13] = read-out: Cellular tumor antigen p53 (Homo sapiens) (UniProt P04637); assay: LTEA_HepaRG_TP53: Life Technologies and Expression Analysis (LTEA) Assay for Tumor Protein P53 (TP53) using HepaRG (AID 2283537); conditions: mRNA level, 48 h; actives raise or lower the signal
Summary of the method: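 HepaRG, 48 h exposure, top 100 uM, half-log 8-point, 0.5% DMSO vehicle, duplicates. Read: TP53 mRNA by TaqMan qRT-PCR, normalised to ACTB/GAPDH/POLR2A; bidirectional fit vs DMSO.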

[14] = read-out: UDP glucuronosyltransferase (UGT1A1), UGT1A1 (gene 54658); assay: LTEA_HepaRG_UGT1A1: Life Technologies and Expression Analysis (LTEA) Assay for UDP glucuronosyltransferase (UGT1A1) using HepaRG (AID 2283538); conditions: mRNA level, 48 h; actives raise or lower the signal
Summary of the method: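 HepaRG, 48 h chemical exposure (top 100 uM, half-log 8-pt, 0.5% DMSO vehicle), duplicate wells; qRT-PCR (TaqMan, Fluidigm array) for UGT1A1 mRNA, housekeeping-normalized; bidirectional curve fit vs DMSO baseline.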

[15] = read-out: UDP glucuronosyltransferase (UGT1A6), UGT1A6 (gene 54578); assay: LTEA_HepaRG_UGT1A6: Life Technologies and Expression Analysis (LTEA) Assay for UDP glucuronosyltransferase (UGT1A6) using HepaRG (AID 2283539); conditions: mRNA level, 48 h; actives raise or lower the signal
Summary of the method: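 Endpoint is UGT1A6 transcript induction or loss in a human liver cell line, quantified by TaqMan qRT-PCR 48 h after dosing. Concentrations ran from 100 uM downward in half-log steps in 0.5% DMSO; activity was fitted in both directions versus vehicle.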

[16] = read-out: X-box binding protein 1 (XBP1), XBP1 (gene 7494); assay: LTEA_HepaRG_XBP1: Life Technologies and Expression Analysis (LTEA) Assay for X-box binding protein 1 (XBP1) using HepaRG (AID 2283540); conditions: mRNA level, 48 h; actives raise or lower the signal
Summary of the method: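 Human HepaRG monolayers receive test chemical for 48 h across an eight-point half-log series starting at 100 uM. XBP1 mRNA gain or loss is scored against DMSO by qRT-PCR.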

[17] = read-out: Nuclear factor erythroid 2-related factor 2 (Homo sapiens) (UniProt Q16236); assay: LTEA_HepaRG_NFE2L2: Life Technologies and Expression Analysis (LTEA) Assay for Nuclear factor erythroid 2-related factor 2 (NFE2L2) Transcription Factor using HepaRG (AID 2283527); conditions: mRNA level, 48 h; actives raise or lower the signal;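 further: TaqMan qRT-PCR transcript level normalised to ACTB GAPDH and POLR2A housekeeping genes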
Summary of the method: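 Human liver HepaRG line treated in duplicate for 48 h with an eight-point series topping at 100 uM. Gene expression of NFE2L2 by qRT-PCR, bidirectionally fitted against the vehicle control.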

[18] = LTEA_HepaRG_LDH_cytotoxicity: Cytotoxicity Assessment in the Life Technologies and Expression Analysis (LTEA) Assay (AID 2283563; active means hit-call score of the fitted dose curve at least 0.9, where 1 is the maximum)
Summary of the method: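 Human HepaRG hepatic cells are treated with test chemicals for 48 h at up to 100 uM in 0.5% DMSO. Cytotoxicity is scored from medium LDH against the vehicle control.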

[19] = ATG_XTT_Cytotoxicity: Cytotoxicity Assessment in the Attagene TRANS-FACTORIAL HepG2 Assay (AID 2283584; active means hit-call score of the fitted dose curve at least 0.9, where 1 is the maximum)
Summary of the method: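 Transfect HepG2 with GAL4-UAS reporter units, dose compound, incubate 24 h, then measure viable cell number by XTT. Fit concentration response against DMSO baseline.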

Measured: AC50

Sequence of Cellular tumor antigen p53 (Homo sapiens) (P04637 whole entry, looked up): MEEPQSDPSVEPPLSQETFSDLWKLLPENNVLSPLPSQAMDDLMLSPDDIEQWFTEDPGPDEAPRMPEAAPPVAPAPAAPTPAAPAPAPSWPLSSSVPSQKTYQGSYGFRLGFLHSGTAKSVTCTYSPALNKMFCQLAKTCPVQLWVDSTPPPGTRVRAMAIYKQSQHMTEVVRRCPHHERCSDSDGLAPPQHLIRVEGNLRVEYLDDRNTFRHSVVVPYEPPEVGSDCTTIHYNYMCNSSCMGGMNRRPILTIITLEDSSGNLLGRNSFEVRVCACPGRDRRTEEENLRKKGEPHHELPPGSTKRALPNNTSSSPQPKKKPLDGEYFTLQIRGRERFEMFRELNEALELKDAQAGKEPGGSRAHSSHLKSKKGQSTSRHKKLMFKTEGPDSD
Sequence of Nuclear factor erythroid 2-related factor 2 (Homo sapiens) (Q16236 whole entry, looked up): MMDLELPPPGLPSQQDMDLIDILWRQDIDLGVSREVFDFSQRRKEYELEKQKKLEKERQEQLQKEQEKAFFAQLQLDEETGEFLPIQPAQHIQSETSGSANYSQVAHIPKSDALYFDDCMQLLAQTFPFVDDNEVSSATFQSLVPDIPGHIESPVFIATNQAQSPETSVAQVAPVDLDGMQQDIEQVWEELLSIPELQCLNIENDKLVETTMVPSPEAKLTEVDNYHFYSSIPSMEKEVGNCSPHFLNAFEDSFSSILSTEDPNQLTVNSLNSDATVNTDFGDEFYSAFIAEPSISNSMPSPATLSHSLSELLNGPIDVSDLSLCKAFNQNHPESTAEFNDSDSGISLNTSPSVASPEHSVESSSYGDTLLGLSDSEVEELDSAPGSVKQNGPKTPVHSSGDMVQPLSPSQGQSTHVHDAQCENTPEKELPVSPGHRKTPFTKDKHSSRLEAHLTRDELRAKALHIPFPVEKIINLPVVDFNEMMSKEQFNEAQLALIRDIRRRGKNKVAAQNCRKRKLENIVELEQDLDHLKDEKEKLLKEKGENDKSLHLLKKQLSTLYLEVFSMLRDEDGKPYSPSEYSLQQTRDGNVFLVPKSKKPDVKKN
Sequence of Signal transducer and activator of transcription 3 (Homo sapiens) (P40763 whole entry, looked up): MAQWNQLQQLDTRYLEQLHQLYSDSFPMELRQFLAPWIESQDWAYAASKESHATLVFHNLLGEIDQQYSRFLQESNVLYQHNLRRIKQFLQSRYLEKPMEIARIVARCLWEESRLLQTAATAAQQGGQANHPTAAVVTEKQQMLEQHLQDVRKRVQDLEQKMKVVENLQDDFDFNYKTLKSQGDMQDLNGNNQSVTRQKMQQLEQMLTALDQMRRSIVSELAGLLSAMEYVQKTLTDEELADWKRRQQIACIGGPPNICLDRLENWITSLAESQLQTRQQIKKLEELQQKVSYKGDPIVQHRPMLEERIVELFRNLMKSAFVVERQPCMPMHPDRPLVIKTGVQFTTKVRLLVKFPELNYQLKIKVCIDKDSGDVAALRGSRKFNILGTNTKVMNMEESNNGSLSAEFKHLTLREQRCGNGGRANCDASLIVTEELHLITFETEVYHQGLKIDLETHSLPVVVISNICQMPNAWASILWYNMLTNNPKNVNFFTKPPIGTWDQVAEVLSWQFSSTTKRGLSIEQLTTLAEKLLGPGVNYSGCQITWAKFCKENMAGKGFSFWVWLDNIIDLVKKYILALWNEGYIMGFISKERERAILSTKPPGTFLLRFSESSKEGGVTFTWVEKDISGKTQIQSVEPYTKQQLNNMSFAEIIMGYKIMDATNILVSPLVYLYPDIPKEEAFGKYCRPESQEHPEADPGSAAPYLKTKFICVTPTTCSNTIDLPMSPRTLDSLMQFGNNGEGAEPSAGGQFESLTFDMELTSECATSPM

CCCCCCCC1CCC(=O)O1 (configuration not stated)
not listed: [17] | [18] | [19]
inactive: all other assays above

NC(=O)N(O)[C@@H]1COc2cc(OCc3ccccc3)ccc21
not listed: [13] | [18] | [19]
inactive: all other assays above

c1ccc2cc3ccccc3cc2c1
active: [14] 13.1 µM
not listed: [18] | [19]
inactive: all other assays above

OCCOCCOCCO
inactive: all assays above
